In PubChem BioAssay AID1508622 (National Center for Advancing Translational Sciences (NCATS), 2021):
Calls of active or inactive are those of the source. The call rests on the fitted dose curve; in most records, active means well fitted activation curve with a large enough effect; inconclusive means small, poorly fitted or top-dose-only effect; inactive means no such curve, though single readings can be large or run the other way.

test: Confirmatory qHTS for Identification of Small Molecule Activators of Huntingtin-Antisense Promoter Activity; settings: HEK293 HTT-AS promoter firefly luciferase reporter, 24 h; series mostly up to 57.5 µM
How it was run: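 Plated reporter HEK293 cells (24 h) received library compounds at up to 57.5 uM final or 50 uM PTC124, incubated 24 h at 37C; firefly luciferase luminescence was then recorded with Dual-Glo reagent.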

Potency, inactive:
CCn1cc(C(=O)N2CCN(c3ccc(C)cc3)C(C)C2)c(=O)c2cc(S(=O)(=O)N3CCCC3)ccc21 (centres undefined)
Cc1cc(C)c(S(=O)(=O)NCCc2csc3nc(-c4ccc(Cl)cc4)nn23)c(C)c1
CCOC(=O)c1cc2c(=O)n3ccccc3nc2n(Cc2ccco2)c1=NC(=O)c1cc(C)cc(C)c1
O=C1C2=C(Nc3ccccc3SC2c2ccc(C(F)(F)F)cc2)c2ccccc21 (centres undefined)
CC(=O)c1ccc(NC(=O)c2ccc(-c3nc(CSc4ccc(C)cc4)c(C)o3)cc2)cc1
Cc1ccc(NCc2cccn2-c2nnc(N3CCC(C(=O)NCCC(C)C)CC3)s2)cc1
CN1CCCC(n2nc(Cc3ccc(Cl)cc3)c3ccccc3c2=O)CC1 (centres undefined)
O=C(NCCC1=CCCCC1)c1ccc2c(c1)N(Cc1cccc(Cl)c1)C(=O)c1ccccc1S2(=O)=O
CCc1nnc2n1N(C(C)=O)C(c1ccc(C(C)(C)C)cc1)=C(C(C)=O)S2
